# Sampled rows, rich in hits. Any-hit rate of the full collection: about 19%.
# DT40 TDP1 CPT – DT40-hTDP1 cell growth loss with CPT; chicken DT40 Tdp1-/-;hTDP1 cells + 20 nM CPT, ATP luminescence, 48 h; Potency, µM (doses to about 46.2 µM), inactives show top-dose activity change, negative = growth inhibition, actives largely listed as inhibitors; 420,000 compounds, 12% hits; note: potency is the fitted concentration of half-maximal effect; nearly all actives have a fitted effect of over 55% in size
#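 Chicken DT40 Tdp1-/- cells stably complemented with human TDP1 were seeded at 400 cells/well in medium containing 20 nM camptothecin, exposed to pin-transferred compounds, and grown at 37 °C for at least 48 hr. Viability was read as ATP luminescence.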
# IL1B secr inh – blocks inflammasome-driven IL-1 beta release | THP-1 LPS/ATP IL-1B secretion, AlphaLISA, 16 h; hits give low values | AID 743279 | 360,000 compounds, 4.7% hits | activity change, % at 57.5 µM; in the data active = activity change below about -50%; inconclusive = mostly about -30% to -49%
#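 Secreted IL-1B measured by AlphaLISA bead assay after 16 h compound exposure of THP-1 cells; compounds (final up to 57.5 uM) added 1 h before LPS (250 ng/mL) and ATP (1.25 mM) stimulation; lower signal means less secretion.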
# TDP1 cell noCPT – qHTS for Inhibitors of human tyrosyl-DNA phosphodiesterase 1 (TDP1): qHTS in cells in absence of CPT | DT40 Tdp1-/- hTDP1 cells, no CPT, ATP luminescence, 48 h | 420,000 compounds, 15% hits | Potency, µM (highest dose often 46.2 µM), for inactives: at the top dose activity change, negative = growth inhibition, usual class: inhibitors; note: potency is the fitted concentration of half-maximal effect; nearly all actives have a fitted effect of over 55% in size
#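 Luminescent ATP content (CellTiter-Glo) served as the growth readout. Knockout chicken DT40 cells expressing human TDP1 were exposed to compounds without camptothecin for a minimum 48 hr at 37 °C.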
# HT1080 IDH1KD tx – HT-1080 IDH1 knockdown cell toxicity (counter line) | HT-1080 IDH1 knockdown viability, ATP luminescence, 48 h | Potency, µM (titrated, usually from 46.1 µM), inactives show at the highest dose activity, negative = toxicity, usual class: cytotoxic | 360,000 compounds, 2% hits | AID 686971;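 note: potency is the fitted concentration of half-maximal effect; 0% = DMSO wells and -100% = cell-free medium wells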
#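 Cytotoxicity counter-line: IDH1KD HT-1080, 48 h, CellTiter-Glo. Curves classed by r2, magnitude and activity.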
# HT1080-NT tox – kills 2HG-producing HT-1080-NT fibrosarcoma cells. 360,000 compounds, 1.6% hits. HT-1080-NT fibrosarcoma viability, CellTiter-Glo ATP luminescence, 48 h. AID 686970. Potency, µM (highest dose often 46.1 µM), for inactives: at the top dose activity, negative = less viability, hits mostly cytotoxic;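 note: NT is the 2HG producing partner of a matched IDH1 knockdown line; potency is the fitted concentration of half-maximal effect; 0% = DMSO-treated cells and -100% = media-only wells without cells; nearly all actives have a fitted effect of over 55% in size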
#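 Compounds were tested in concentration-response format on HT-1080-NT cells for 48 hours at 37 degrees C. Cell viability came from CellTiter-Glo luminescence; curves were classified by r2, response magnitude and activity.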
# * marks the source's active call; other numbers are inactive results; ? = inconclusive; . = not tested or not shown; [ ] = remark or other dose. Unless noted, calls come from the whole dose curve; as a rule, active = well fitted curve in the direction sought with a large enough effect; inconclusive = small, poorly fitted or top-dose-only effect, or another doubt; inactive = no such curve, though single readings can be large; an effect the other way counts as inactive or inconclusive. Unless noted, % is set by controls: 0 for no effect and ±100 for the full control effect.
SMILES,DT40 TDP1 CPT,IL1B secr inh,TDP1 cell noCPT,HT1080 IDH1KD tx,HT1080-NT tox
CC(C)(C)c1cc(C(c2cccnc2)N2CCN(CCO)CC2)cc(C(C)(C)C)c1O (stereo not given),1.5µM*,-102*,2.3µM*,5µM*,6.3µM*
Cc1cccn2c(CNC3CCCc4ccccc43)c(C(=O)N3CCCCC3)nc12 (stereo not given),?,-6,?,-17%,-19%
Cc1occc1C(=O)N/N=C/C=C/c1ccccc1[N+](=O)[O-],7%,-62*,1%,23%,13%
Cc1nn(C)c(C)c1S(=O)(=O)N1CCC(C(=O)NCC2COc3ccccc3O2)CC1 (stereo not given),1%,18,-6%,8%,7%
N/C(=N\OC(=O)Cc1ccc([N+](=O)[O-])cc1)c1ccc([N+](=O)[O-])cc1,0%,-1,?,-10%,-24%
CCc1nc2c(OCC(=O)C(C)(C)C)cccn2c1N(C=O)Cc1ccc(OC)cc1,-15%,49,?,8%,9%
CN(Cc1cn(C)nc1-c1ccc(Oc2ccccc2)cc1)Cc1cnc2ccccn12,?,-5,21µM*,-20%,29µM*
C/C=C/c1cccc(-c2nc(C(=O)N3CCCCC3)cc3c2[C@H](CCO)N(C(=O)NC(C)C)C3)c1,-10%,1,-21%,15%,4%
COc1cccc(CN2CC(C(=O)N(C)Cc3ccc(C)cc3)CCC2=O)c1 (stereo not given),-19%,-4,-8%,0%,-2%
COc1cccc(CNC(=O)CSC2=Nc3ccccc3C3=NC(C(C)C)C(=O)N23)c1 (stereo not given),2%,.,-25%,.,.
COc1ccc(N2CCN(c3nc4ccccc4n4c(C)nnc34)CC2)cc1,-6%,.,-9%,.,.
Cc1noc(C)c1C(=O)N1CCC2(CCCN(C(=O)Nc3cccc(C#N)c3)C2)CC1,-3%,.,-18%,.,.
CC12CCC(=O)N1C(C(=O)N1CCN(c3ccc(C(F)(F)F)cc3[N+](=O)[O-])CC1)CS2 (stereo not given),21µM*,0,26µM*,14%,-1%
O=C(Cn1ccc(NC(=O)OCc2ccccc2)nc1=O)NCCN1CCOCC1,-14%,-5,-6%,7%,0%
COc1ccc(-c2cc3nc(C)cc(N4CCN(C(=O)c5ccco5)CC4)n3n2)cc1,21µM*,-29,12µM*,8%,6%
COc1ccc(-c2cc3nc(C)c(CCC(=O)NCc4ccco4)c(C)n3n2)c(OC)c1,?,-23,?,-4%,-1%
O=C(Nc1ccc(F)cc1)/C(Cl)=C/c1ccccc1,-2%,-2,?,-5%,1%
Cn1ccc2c(OCC(=O)Nc3cc(C(F)(F)F)ccc3Cl)cccc2c1=O,26µM*,.,15µM*,.,.
CCCn1c(=O)n(C)c(=O)c2c(SCC(=O)NCC(c3ccccc3)N(C)C)nc(CC(C)C)nc21 (stereo not given),21µM*,?,18µM*,-2%,0%
COc1ccnc(Oc2cccc(C(F)(F)F)c2)c1C(=O)N/C=N/OCc1ccccc1F,?,-59*,21µM*,?,-19%
Cc1nnc(NC(=O)c2nc(SC(C)C)ncc2Cl)s1,-19%,.,-8%,.,.
Cc1ccc(C(=O)COC(=O)c2ccccc2NC(=O)c2ccccc2)cc1[N+](=O)[O-],-10%,17,-6%,-3%,-8%
O=C(NCC1COc2ccccc2O1)c1ccc(Br)s1 (stereo not given),-6%,-72*,?,-11%,-7%
Cc1ccc(NC(=S)N/N=C/c2cccn2Cc2ccccc2F)cc1,4.6µM*,9,3.7µM*,-10%,-2%
CC(CO)NS(=O)(=O)c1cc(Cl)ccc1F (stereo not given),14%,23,-14%,11%,3%
COC(=O)CNC(=O)Nc1cc(C(=O)NCc2ccc(C)cc2)ccc1N1CCCC1,2%,.,-21%,.,.
C=CCC1(O)CC(c2ccco2)NC(c2ccco2)C1CCC (stereo not given),-16%,-16,?,6%,-2%
COc1ccc(CCC(=O)NC(C)C2CCCO2)cc1 (stereo not given),17%,8,-9%,5%,15%
CC1(C)C[C@@H]2C[C@@](C)(CN2C(=O)c2ccccc2)C1,?,15,15µM*,1%,1%
